Laboratory results as given in PubChem BioAssay (EPA / NIEHS).
Records with an inconclusive call do not appear. Active and inactive are the calls of the source. How the source made its calls, unless noted: active means hit-call score of the fitted dose curve at least 0.9, where 1 is the maximum; inconclusive means response in the unintended direction; inactive means score below 0.9.

Assays:
DIO2 (gene 1734) = experiment: CCTE_GLTED_hDIO2: CCTE's human Deiodinase 2 (DIO2) Inhibition Assay, Great Lakes Toxicology and Ecology Division (GLTED) Lab (AID 2284050)
How it was run: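 Inhibition is judged by reduced iodide release: uninhibited human DIO2 frees iodide from substrate over 3 h, measured afterward by Sandell-Kolthoff colorimetry. Iodinated chemicals or nitrite, iron and thiocyanate may interfere.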

[1] = CCTE_Shafer_MEA_acute_AB: CCTE's Alamar Blue Assay for Cytotoxicity in the Neural Acute Assay, Shafer Lab (AID 2284069);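 further: active compounds lower the viability signal compared with DMSO wells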
How it was run: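 Metabolic activity in chemically exposed rat cortical neurons (MEA cultures, day 13/15 post-plating) measured via CellTiter Blue resazurin reduction, 544/590 nm fluorescence; fitted relative to DMSO, with signal loss indicating reduced viability.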

[2] = CCTE_Shafer_MEA_acute_LDH: CCTE's Lactate Dehydrogenase Assay for Cytotoxicity in the Neural Acute Assay, Shafer Lab (AID 2284086);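 further: active means LDH release rises above DMSO vehicle level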
How it was run: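 Medium collected from MEA wells of primary rat cortical cultures (DIV 13 or 15) immediately after 40 min chemical exposure is assayed spectrophotometrically for lactate dehydrogenase activity. Endpoint fitted in positive direction versus DMSO.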

[3] = CCTE_Shafer_MEA_dev_spike_duration_mean: CCTE's Neural Network Formation Assay for Mean Spike Duration, Shafer Lab (AID 2284051; active means hit-call score of the fitted dose curve at least 0.9, where 1 is the maximum; inactive means score below 0.9;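 further: mean network spike duration pooled as area under curve over DIV 5 to 12 recordings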)
How it was run: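 Readout is the average length of network spikes, clustered firing across electrodes, summed over DIV 5, 7, 9 and 12 as area under the curve. Neurons from rat cortex developed networks on MEA plates under continuous 12-day exposure.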

[4] = CCTE_Shafer_MEA_dev_network_spike_duration_std: CCTE's Neural Network Formation Assay for Standard Deviation of Network Spike Duration, Shafer Lab (AID 2284052; active means hit-call score of the fitted dose curve at least 0.9, where 1 is the maximum; inactive means score below 0.9;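 further: area under curve of spike duration SD across recording days 5 to 12; hits are decreases in network spike duration SD versus DMSO vehicle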)
How it was run: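 Read-out is the trapezoidal area-under-the-curve across recordings made on days 5, 7, 9 and 12, fitted in the negative direction against DMSO baseline. Neurons were primary rat cortical cells treated from day 0, with treatment renewed at each feed.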

[5] = CCTE_Shafer_MEA_dev_per_network_spike_spike_number_mean: CCTE's Neural Network Formation Assay for Mean Number of Spikes in a Network Spike, Shafer Lab (AID 2284053; active means hit-call score of the fitted dose curve at least 0.9, where 1 is the maximum; inactive means score below 0.9)
How it was run: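 Continuous twelve-day exposure of developing rat cortical networks grown over 16 microelectrodes per well; spontaneous firing is captured at four time points, and the per-network-spike spike number is integrated over development by trapezoidal AUC.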

[6] = CCTE_Shafer_MEA_dev_per_network_spike_spike_percent: CCTE's Neural Network Formation Assay for Percent of Spikes in a Network Spike, Shafer Lab (AID 2284054; active means hit-call score of the fitted dose curve at least 0.9, where 1 is the maximum; inactive means score below 0.9)
How it was run: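 Read-out: percent of spikes falling in a 0.05 s window at network-spike peak, from spontaneous MEA recordings on days 5, 7, 9 and 12; trapezoidal AUC; loss of signal versus DMSO. Rat cortical cultures, compound present throughout.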

[7] = CCTE_Shafer_MEA_dev_LDH: CCTE's Lactate Dehydrogenase Assay for Cytotoxicity in the Neural Network Formation Assay, Shafer Lab (AID 2284068);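 further: exposure for twelve days from plating with re-dosing on DIV 5 and 9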
How it was run: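 Cytotoxicity companion to network-formation recordings: rat cortical neurons received compound over 12 days of development, re-dosed at DIV 5 and 9 feeds. Viability was inferred from LDH enzyme activity relative to DMSO.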

[8] = CCTE_Shafer_MEA_dev_mutual_information_norm: CCTE's Neural Network Formation Assay for Mutual Information Normalization, Shafer Lab (AID 2284091; active means hit-call score of the fitted dose curve at least 0.9, where 1 is the maximum; inactive means score below 0.9)
How it was run: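 Neurons from rat cortex were seeded at 1.5 x 10^5 cells/well onto PEI-coated MEAs in a laminin drop, then exposed to compound from day 0 for twelve days. Network recordings on four days gave mutual information, summarised by AUC relative to DMSO.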

[9] = CCTE_Shafer_MEA_dev_correlation_coefficient_mean: CCTE's Neural Network Formation Assay for Mean Correlation Coefficient, Shafer Lab (AID 2284093; active means hit-call score of the fitted dose curve at least 0.9, where 1 is the maximum; inactive means score below 0.9)
How it was run: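 Read-out: well-mean correlation coefficient of spike trains between electrode pairs, collapsed over four recording days as trapezoidal area-under-the-curve. Developing rat cortical neuron networks grown on MEAs received test chemical continuously from plating.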

[10] = CCTE_Mundy_HCI_Cortical_Synap_Neur_Matur_NeuriteSpotCountPerNeuriteLength: CCTE's Synaptogenesis and Neurite Maturation Assay in rat cortical cells for Neurite Spot Count per Neurite Length, Mundy Lab (AID 2284210; active means hit-call score of the fitted dose curve at least 0.9, where 1 is the maximum; inactive means score below 0.9)
How it was run: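 Read-out: synaptophysin puncta counted along MAP2-stained neurites, normalised to neurite length, by automated high-content imaging. Rat cortical cells; AraC DIV 5; chemical dosing DIV 7; termination DIV 12. DMSO baseline.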

[11] = CCTE_Mundy_HCI_Cortical_Synap_Neur_Matur_BPCount: CCTE's Synaptogenesis and Neurite Maturation Assay in rat cortical cells for Branch Point Count, Mundy Lab (AID 2284211; active means hit-call score of the fitted dose curve at least 0.9, where 1 is the maximum; inactive means score below 0.9)
How it was run: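 HCI read-out of branch points from MAP2/synaptophysin/Hoechst immunofluorescence; rat cortical cultures, AraC DIV 5, dosing DIV 7, fixed DIV 12; fit in positive direction vs DMSO baseline.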

[12] = CCTE_Mundy_HCI_Cortical_NOG_NeuriteCount: CCTE's Neurite Outgrowth Assay in rat cortical cells for Neurite Count, Mundy Lab (AID 2284212; active means hit-call score of the fitted dose curve at least 0.9, where 1 is the maximum; inactive means score below 0.9;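 further: cells fixed about two days after chemical exposure began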)
How it was run: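 Rat cortical primary cells; compound added 2 h post-plating, 1/10 dilution of working solution. Anti-betaIII-tubulin/AF488 ICC; ArrayScan neurite count vs DMSO.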

[13] = CCTE_Mundy_HCI_Cortical_NOG_NeuriteLength: CCTE's Neurite Outgrowth Assay in rat cortical cells for Neurite Length, Mundy Lab (AID 2284213; active means hit-call score of the fitted dose curve at least 0.9, where 1 is the maximum; inactive means score below 0.9)
How it was run: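 First, rat primary cortical cells were plated and, 2 h later, given test chemical as a 1/10 dilution. Finally, βIII-tubulin immunostaining enabled automated imaging of neurite length.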

[14] = CCTE_Mundy_HCI_Cortical_Synap_Neur_Matur_NeuriteLength: CCTE's Synaptogenesis and Neurite Maturation Assay in rat cortical cells for Neurite Length, Mundy Lab (AID 2284214; active means hit-call score of the fitted dose curve at least 0.9, where 1 is the maximum; inactive means score below 0.9)
How it was run: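 Cultures of rat primary cortical cells received chemical at DIV 7 and were fixed at DIV 12, after glial arrest with AraC at DIV 5. Neurite length was measured by automated imaging of MAP2 immunofluorescence.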

[15] = CCTE_Mundy_HCI_Cortical_Synap_Neur_Matur_NeuriteSpotCountPerNeuron: CCTE's Synaptogenesis and Neurite Maturation Assay in rat cortical cells for Neurite Spot Count per Neuron Count, Mundy Lab (AID 2284215; active means hit-call score of the fitted dose curve at least 0.9, where 1 is the maximum; inactive means score below 0.9)
How it was run: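 Rat primary cortical cultures given AraC at DIV 5, dosed from DIV 7 to DIV 12 with media change. Fixed, stained for MAP2, synaptophysin and Hoechst; neurite-associated synaptophysin puncta per neuron quantified by high-content imaging versus DMSO.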

[16] = CCTE_Shafer_MEA_dev_AB: CCTE's Alamar Blue Assay for Cytotoxicity in the Neural Network Formation Assay, Shafer Lab (AID 2284083);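 further: twelve days of exposure from plating with re-dosing on DIV 5 and 9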
How it was run: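 Fluorescent resazurin reduction serves as the viability read-out, with DMSO as negative control and baseline. Cells were primary rat cortical neurons grown on MEA plates and dosed from day 0 to day 12, treatment renewed on DIV 5 and 9.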

CCOC(=O)O[C@H](C)OC(=O)c1ccc2c(c1)cc(C(=O)NC1CCN(C(C)C)CC1)n2Cc1cc(-c2ccc(Cl)s2)on1
AC50 (DIO2 (gene 1734)): 45.2 µM (active)

CCCCCCCCCCCC[N+](C)(C)C
AC50 (DIO2 (gene 1734)): 96.4 µM (active)

CCCCCCCCOC(=O)c1cc(O)c(O)c(O)c1
AC50 (DIO2 (gene 1734)): 143 µM (active) | outcome [1]: inactive | outcome [2]: inactive

CC(O)CC(C)(C)O (centres undefined)
outcome [1]: inactive | outcome [2]: inactive

CCCCCCCCCCCCO
outcome (DIO2 (gene 1734)): inactive | outcome [1]: inactive

c1ccc2n[nH]nc2c1
outcome [1]: inactive | outcome [2]: inactive

Oc1ccccc1
outcome [3]: inactive | outcome [4]: inactive | outcome [5]: inactive | outcome [6]: inactive | outcome [7]: inactive | outcome [8]: inactive | outcome [9]: inactive | outcome [10]: inactive | outcome [11]: inactive | outcome [12]: inactive | outcome [13]: inactive | outcome [14]: inactive | outcome [15]: inactive

c1ccc2ccccc2c1
outcome [3]: inactive | outcome [4]: inactive | outcome [5]: inactive | outcome [6]: inactive | outcome [7]: inactive | outcome [8]: inactive | outcome [9]: inactive

Cc1c2ccccc2c(C)c2c1ccc1ccccc12
outcome [1]: inactive | outcome [2]: inactive

CN(C)C(=O)C1(N2CCCCC2)CCN(CC[C@@]2(c3ccc(Cl)c(Cl)c3)CN(C(=O)c3ccccc3)CCO2)CC1
AC50 (DIO2 (gene 1734)): 73.9 µM (active) | outcome [1]: inactive | outcome [2]: inactive

CN1C(=O)CC[C@H]1c1cccnc1
outcome [3]: inactive | outcome [4]: inactive | outcome [5]: inactive | outcome [6]: inactive | outcome [7]: inactive | outcome [1]: inactive | outcome [16]: inactive | outcome [8]: inactive | outcome [9]: inactive | outcome [10]: inactive | outcome [11]: inactive | outcome [12]: inactive | outcome [13]: inactive | outcome [14]: inactive | outcome [15]: inactive

CCN(CC)C(=O)c1cc(S(=O)(=O)Cc2ccccc2)c(N2CCC(c3ccccc3)CC2)cc1N(CC)CCN(C)C
AC50 (DIO2 (gene 1734)): 37 µM (active) | outcome [1]: inactive | outcome [2]: inactive

CC(C)(C)c1cc(/C=C2\SC(N)=NC2=O)cc(C(C)(C)C)c1O
AC50 (DIO2 (gene 1734)): 30.3 µM (active) | outcome [1]: inactive

CN1C(=O)N(c2ccccc2Br)Cc2cnc(Nc3ccc4c(c3)OCC(CO)O4)nc21 (centres undefined)
outcome (DIO2 (gene 1734)): inactive

C[C@]12CC[C@@H]3c4ccc(O)cc4CC[C@H]3[C@@H]1CC[C@H]2O
outcome [1]: inactive

COc1cccc([C@H](O)C2CCN(CCc3ccc(F)cc3)CC2)c1OC
outcome [1]: inactive | outcome [2]: inactive

CC(=O)N1CCN(c2ccc(OC[C@H]3CO[C@](Cn4ccnc4)(c4ccc(Cl)cc4Cl)O3)cc2)CC1
outcome [1]: inactive | outcome [2]: inactive

O=C(O)c1ccccc1-n1cc(C(=O)O)c(=O)c2cc(Nc3c(F)cc(F)cc3Cl)c(Cl)cc21
outcome [1]: inactive | outcome [2]: inactive

CO[C@H]1/C=C/O[C@@]2(C)Oc3c(C)c(O)c4c(O)c(c(/C=N/N5CCN(C)CC5)c(O)c4c3C2=O)NC(=O)/C(C)=C\C=C\[C@H](C)[C@H](O)[C@@H](C)[C@@H](O)[C@@H](C)[C@H](OC(C)=O)[C@@H]1C
outcome [1]: inactive | outcome [2]: inactive

NCc1cccc(C2CCN(C(=O)c3ccc(C#Cc4ccccc4F)o3)CC2)c1
AC50 (DIO2 (gene 1734)): 30.6 µM (active) | outcome [1]: inactive | outcome [2]: inactive
